# Among all 310,000 compounds or so, about 18,000 (5.8%) were called active. Not shown: some 22% with an inconclusive outcome. The call rests on the fitted dose curve; in most records, active means well fitted inhibition curve with a large enough effect; inconclusive means small, poorly fitted or top-dose-only effect, or another doubt; inactive means no such curve, though single readings can be large or run the other way. What follows is part of a selection rich in actives, with near analogues and random picks from the rest.
# Test: Primary qHTS for delayed death inhibitors of the malarial parasite plastid, 48 hour incubation
# Details: P. falciparum luciferase growth in erythrocytes; series mostly up to 28.7 µM; activity change, negative = inhibition: at the top concentration
# From the text: The goal of this screen is to discover new antimalarial compounds that act by inhibiting the development of the apicoplast in the malarial parasite Plasmodium falciparum. The biochemical processes that make this organelle essential for erythrocytic stage parasites are not well understood. However, antibiotics such as azithromycin and tetracycline, which target the apicoplast translational machinery, have a potent antimalarial effect.
# We have developed a cell-based assay that measures parasite growth based on the expression of an integrated copy of a firefly luciferase reporter. To detect small molecules that cause this "delayed death" phenotype, erythrocytes infected with the luciferase-expressing parasites were incubated with compounds for either one or two generations, corresponding to 48 and 96 hours, respectively. Compounds that inhibit parasite growth in the second generation, but not the first, should be enriched in antimalarials that target the apicoplast. Growth inhibition is detected by a decrease in luciferase activity.
# Assay Provider: David Fidock and Eric Ekland, Columbia University
# Keywords: NIH Roadmap, MLPCN, MLI, MLSMR, qHTS, NCGC, qHTS, malaria, luciferase, viability
# Four microliters of culture medium (RPMI 1640 with 0.5% w/v Albumax (GIBCO), 24 mM sodium bicarbonate and 10 ug/mL gentamycin) were dispensed by a Multi-drop Combi into white solid 1536-well plates (Grenier) and 23 nL compound was added by a pin tool. Four microliters of infected erythrocytes (2% hematocrit, 0.1% parasitemia final concentration) in culture medium were dispensed and the plates incubated for 48 hours at 37 C in 5% CO2. Two microliters of luciferase detection reagent was added and luminescence was detected by a ViewLux (PerkinElmer) reader.
# On the % scale 0 is the no-effect control and ±100 the full control effect; potency means the concentration at half of the fitted maximal effect.
SMILES,"activity change, negative = inhibition",Potency
COCCn1cnc2c1c(=O)n(CC(=O)NN)c(=O)n2Cc1ccccc1,-4.05% (inactive),
Cc1ccc(C(=O)OCC(=O)N2CC(C)CC(C)C2)cc1S(=O)(=O)N1CCCCC1 (configuration not stated),1.05% (inactive),
Cc1nc([N+](=O)[O-])cn1CC(=O)Nc1ccc(Cl)cc1,25.8% (inactive),
Cc1cccnc1NC(=O)Cn1c(=O)oc2ccccc21,-5.88% (inactive),
O=C(NNS(=O)(=O)c1ccc(F)cc1)C1CCCCC1,9.65% (inactive),
O=C(CN1CCCCCC1)Nc1ccc(S(=O)(=O)N2CCCCC2)cc1,-21.4% (inactive),
COc1ccccc1N(C)C(=O)c1cc(S(=O)(=O)N2CCc3ccccc32)cn1C,,11.7 µM (active)
Cc1ccc(NC(=O)CN(C)C(=O)COC(=O)C(C)(C)Oc2ccc(Cl)cc2)cc1,16.3% (inactive),
COc1cc(-c2cc(C(=O)OCC(=O)Nc3ccc4c(c3)OCO4)c3ccccc3n2)cc(OC)c1OC,0.182% (inactive),
O=S(=O)(c1cccs1)N1CCN(CCOc2ccccc2)CC1,-21.8% (inactive),
CCn1c(=N)c(S(=O)(=O)c2ccc(F)cc2)cc2c(=O)n3ccccc3nc21,-15.3% (inactive),
COc1ccc(C(=O)c2c(C)c(CCC#N)n3ccccc23)c(OC)c1,-8.61% (inactive),
O=c1c2c(-c3ccccc3)ccnc2[nH]n1-c1ccccc1,50.4% (inactive),
Cn1c(N)c(C(=O)COC(=O)COc2ccc(Cl)cc2)c(=O)n(C)c1=O,20.5% (inactive),
Cc1c(NC(=O)CSCc2ccccc2)cccc1C(=O)O,60.5% (inactive),
COc1ccc(C(=O)C2CCCN(Cc3ccc4nonc4c3)C2)c(C)c1 (configuration not stated),-14.3% (inactive),
Clc1ccc(N/N=C/c2cccs2)nn1,51.7% (inactive),
CCOC(=O)c1sc2nc(SC)nc(-c3ccccc3)c2c1N,10.1% (inactive),
CCOC(=O)Cc1ncccc1C(=O)Nc1ccc(OC)cc1,,13.1 µM (active)
COc1ccc(S(=O)(=O)N2CCN(C)CC2)c(C)c1,0.0519% (inactive),
Cc1cc(C)cc(NS(=O)(=O)Cc2ccccc2)c1,11.7% (inactive),
CCOc1ccc(-c2noc(CCC(=O)NC3CCCC3)n2)cc1OC,1.54% (inactive),
CC(CN1CCOCC1)c1ccccc1 (configuration not stated),-5.89% (inactive),
O=C(COC(=O)c1cccc(Cl)c1)Nc1ccc2[nH]c(=O)[nH]c2c1,-34.1% (inactive),
Cn1nnnc1SCC(=O)N1CCN(Cc2ccccc2)CC1,-3.12% (inactive),
COc1ccc(S(=O)(=O)NC(C)C(=O)NCc2ccncc2)cc1Cl (configuration not stated),0.828% (inactive),

SMILES,"activity change, negative = inhibition",Potency
COc1cc(CNCc2ccc(OC)c3ccccc23)cc(OC)c1OC,-29.2% (inactive),
Cc1ccc(S(=O)(=O)N(CC(=O)NCCSC2CCCCC2)c2ccccc2F)cc1,,4.65 µM (active)
CCOC(=O)c1cc(S(=O)(=O)NCCc2ccc(OC)c(OC)c2)cn1C,-14.8% (inactive),
O=C(O)CSCC(=O)Nc1cccc(C(F)(F)F)c1,7.05% (inactive),
CCOc1ccc(CN(C)C(=O)c2ccc(=O)[nH]c2)cc1,-2.06% (inactive),
Cc1ccc(NC(=O)NC(=O)c2ccccc2)cc1F,200% (inactive),
N[C@@H](Cc1ccccc1)C(=O)N1CCOCC1,23.4% (inactive),
CC[C@]1([C@H]2O[C@@H]([C@@H]3O[C@](O)(CO)[C@@H](C)C[C@H]3C)C[C@H]2C)CC[C@@H]([C@]2(C)CC[C@@]3(C[C@@H](O)[C@@H](C)[C@@H]([C@H](C)[C@H](OC)[C@H](C)C(=O)O)O3)O2)O1,,0.0169 µM (active)
C=CCn1c(CCc2ccc(OC(C)C)cc2)n[nH]c1=S,5.51% (inactive),
N=C(N)SCc1cccc2ccccc12,,9.28 µM (active)
COC(=O)C1(C)CC1(c1ccccc1)c1ccccc1 (configuration not stated),-9.84% [at 0.00184 µM] (inactive),
O=C(Nc1ccc(-c2csc(Nc3cccc(C(F)(F)F)c3)n2)cc1)c1cccc(C(F)(F)F)c1,,9.28 µM (active)
COc1ccc(NS(=O)(=O)c2ccc(NC(C)=O)cc2)cc1OC,-1.61% (inactive),
Cn1c(SCC(=O)N2CCOCC2)nnc1-c1ccc2ncccc2c1,17% (inactive),
COc1ccccc1NC(=O)COC(=O)COc1ccccc1F,-7.22% (inactive),
COc1ccc(CC(=O)NC(C)CCc2ccccc2)cc1 (configuration not stated),-23% (inactive),
Cc1cc(=O)oc2c3c(cc(OCC(=O)N[C@H](C(=O)O)c4ccccc4)c12)OC(C)(C)CC3,5.58% (inactive),
CC(c1ccccc1)(c1ccccc1)c1ccncc1,,16.5 µM (active)
CCC(=O)Nc1ccc2nc(C)n(Cc3ccccc3Cl)c(=O)c2c1,,13.1 µM (active)
CC(C)CCN1CCN=C1N(C)C,37% (inactive),
O=C(Nc1ccccc1)N1CCC(C(=O)N2CCN(Cc3ccccc3)CC2)CC1,-15.4% (inactive),
O=C(Nc1cccc(-n2cnnn2)c1)c1cccnc1,18.8% (inactive),
Cn1cc(C(=O)NCc2ccccc2F)cn1,9.58% (inactive),
C[C@@H](NC(=O)c1nc[nH]c1C(=O)N1CCN(C(=O)OC(C)(C)C)CC1)c1ccccc1,-19.3% (inactive),
O=C(Nc1c2c(nc3ccccc13)CCCC2)c1ccccc1Br,2.38% (inactive),
Cc1cc([N+](=O)[O-])ccc1NC1CCCC1,1.67% (inactive),

SMILES,"activity change, negative = inhibition",Potency
O=C(NCc1cc(F)cc(C(F)(F)F)c1)C1CCC(=O)N(C2CCCC2)C1 (configuration not stated),-11.5% (inactive),
CCCc1ccc(OCC(O)CN2CCN(CCO)CC2)cc1 (configuration not stated),5.68% (inactive),
CC1(C)O[C@@H]2[C@H](O1)[C@@H](CO)O[C@H]2n1c(N2CCCCC2)nc2c(N)ncnc21,-1.31% (inactive),
COc1ccc(C)cc1NC(=O)NCCCCc1ccccc1,,14.7 µM (active)
COc1ccc(C)cc1NC(=O)c1cc(-c2ccccc2)nc2c1cnn2C(C)C,,4.65 µM (active)
CCOc1ccc(N2C(=O)CSC2=NC#N)cc1,-21.6% (inactive),
COc1ccc(CNC(=O)CCN2C(=O)c3ccccc3C2=O)cc1,-4.91% (inactive),
COc1cc(OC)c(NS(=O)(=O)c2cn(C)cn2)cc1Cl,20.2% (inactive),
O=C(c1cc2sccc2n1Cc1ccc(F)cc1)N1CCc2ccccc21,,14.7 µM (active)
COc1ccc2c(c1)C(SCC(=O)NCc1ccccc1)CC(C)(C)O2 (configuration not stated),-9.16% (inactive),
CCC(C)C(NC(=O)C1CCC(=O)N1C(=O)OCc1ccccc1)C(=O)NC(C(=O)N1CCCC1C(N)=O)C(C)CC (configuration not stated),-37.5% (inactive),
O=C(NC1CCCCC1)C1CCC(CNS(=O)(=O)c2ccccc2)CC1 (configuration not stated),7.51% (inactive),
CC1CN(S(=O)(=O)c2cccc(C(F)(F)F)c2)CN1C(=O)N1CCOCC1 (configuration not stated),29% (inactive),
CC(C)n1ncc2c(C(=O)Nc3ccc(CC#N)cc3)cc(C3CC3)nc21,,14.7 µM (active)
COc1ccc(CCNC(=O)COc2ccc3c(c2)OCO3)cc1,8.33% (inactive),
COc1ccc(/C=C(\NC(=O)c2ccccc2)C(=O)NCCN2CCOCC2)cc1OC,3.72% (inactive),
CC1CCN(C(=O)/C(=C\c2ccccc2)NC(=O)c2ccccc2)CC1,0.253% (inactive),
CCOc1ccccc1OCCCNCc1ccccc1,-4.88% (inactive),
O=C(O)C1CSC(c2cccnc2)N1 (configuration not stated),23.7% (inactive),
COc1ccc(NC(=O)N2CCCC2C(=O)NCc2ccccc2Cl)cc1 (configuration not stated),-14.8% (inactive),
CCOc1ccccc1Oc1cn[nH]c1-c1ccc(OC)cc1O,,11.7 µM (active)
CC1CCCC(C)N1C(=O)COC(=O)COc1ccccc1C#N (configuration not stated),26.8% (inactive),
O=C(Cc1ccccc1)NNC(=O)C1CCN(c2ncccn2)CC1,-13.8% (inactive),
CCN(CC)c1ccc(S(=O)(=O)N2CCOCC2)cc1NC(=O)CSc1cccc[n+]1[O-],-26.3% (inactive),
COCCNC(=S)Nc1cc(S(=O)(=O)N2CCOCC2)ccc1N1CCCCC1,-7.53% (inactive),
CCN(CC)c1ccc(/C=N/Nc2nc(C)cc(C)n2)c(O)c1,,7.38 µM (active)

SMILES,"activity change, negative = inhibition",Potency
O=C(Nc1ccccn1)C1CCN(S(=O)(=O)c2ccc3c(c2)OCCO3)CC1,114% (inactive),
CCCNC(=O)c1cnc(-c2ccccc2)nc1-c1ccccc1,0.447% (inactive),
Cn1c(-c2ccc(F)cc2)cc2onc(-c3ccccc3Cl)c2c1=O,33.5% (inactive),
COc1ccc(NC(=O)CCS(=O)(=O)c2cc3c(cc2Cl)NC(=O)CO3)cc1OC,21.5% (inactive),
COc1ccccc1/C=N\Nc1cc(C)nc(-n2nc(C)cc2C)n1,,1.65 µM (active)
CCOC(=O)C1=C(COC(=O)[C@H](C)NS(=O)(=O)c2ccccc2F)NC(=O)NC1C (some centres not stated),-17.8% (inactive),
O=C(O)C1=NN(c2c(F)c(F)cc(F)c2F)C(=O)CC1,19.6% (inactive),
COc1ccc(S(=O)(=O)N(C)CC(=O)NCCCN2CCOCC2)cc1Cl,21.6% (inactive),
Cc1nn(-c2ccccc2)c(C)c1/C=N/NC(=O)CSc1nc2ccccc2c(=O)n1-c1ccccc1,4.39% (inactive),
OCCNc1nc2ccccc2n1-c1ncnc2sc3c(c12)CCC3,,6.57 µM (active)
CN(CC(=O)NCc1ccc(Cl)cc1)S(=O)(=O)c1cccs1,23.9% (inactive),
Cc1cc(CNC(=O)C2CCC(=O)N(CCc3ccc(Cl)cc3)C2)no1 (configuration not stated),-6.17% (inactive),
COCCOC(=O)c1[nH]c2c(c1C)C(=O)CC(c1ccc(OC)cc1)C2 (configuration not stated),10.8% (inactive),
CCOc1ccc(N2C(=O)CC(N(O)c3ccccc3)C2=O)cc1 (configuration not stated),59.6% (inactive),
N#CCSc1nn(-c2ccc(F)cc2)c(=S)s1,,5.86 µM (active)
O=C(CN1CCN(S(=O)(=O)/C=C/c2ccccc2)CC1)Nc1ccc(N2CCOCC2)cc1,-23.2% (inactive),
Cc1ccc(-c2csc(NC(=O)C3=COCCO3)n2)cc1C,,10.4 µM (active)
O=C(Cn1nnc(-c2ccc3c(c2)OCO3)n1)NCc1ccco1,39.3% (inactive),
CN(C(=O)CCNC(=O)Cn1ccc2ccccc2c1=O)c1ccc(Br)cc1,23.2% (inactive),
O=C(Cc1c(Cl)cccc1Cl)NC1CC1,1.57% (inactive),
Cc1c(CCOC(=O)CC23CC4CC(CC(C)(C4)C2)C3)sc[n+]1Cc1ccc([N+](=O)[O-])cc1,,2.62 µM (active)
COc1ccccc1NC(=O)C1CCN(C(=O)c2ccc(C(C)(C)C)cc2)CC1,-1.27% (inactive),
O=C(Nc1cccc(Cl)c1N1CCOCC1)c1cccnc1,-0.0104% (inactive),
Cc1ccc(CC2C(=O)N(c3ccc(F)cc3)C(=O)C2C)cc1 (configuration not stated),39.4% (inactive),

# Reference: PubChem BioAssay AID504832 (National Center for Advancing Translational Sciences (NCATS), 2011)
